For ten sequences, binding signal results are on record in article PMC8384837, “Expanding the binding specificity for RNA recognition by a PUF domain”.

Sequence of PUM1 PUF domain R4-PFD (Q14671 828-1176 N971P/H972F/Q975D): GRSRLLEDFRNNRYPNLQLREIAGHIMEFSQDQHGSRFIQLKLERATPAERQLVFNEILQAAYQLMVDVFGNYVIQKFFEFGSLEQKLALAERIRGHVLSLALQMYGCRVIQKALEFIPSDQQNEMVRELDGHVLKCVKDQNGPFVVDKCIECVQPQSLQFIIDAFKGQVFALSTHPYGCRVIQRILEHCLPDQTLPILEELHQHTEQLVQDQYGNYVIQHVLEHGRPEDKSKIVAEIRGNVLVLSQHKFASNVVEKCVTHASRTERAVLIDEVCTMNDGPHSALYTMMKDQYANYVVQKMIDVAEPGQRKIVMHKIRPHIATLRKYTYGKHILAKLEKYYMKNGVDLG
Sequence of PUM1 PUF domain R4-AMV (Q14671 828-1176 N971A/H972M/Q975V): as the sequence (Q14671 828-1176 N971P/H972F/Q975D) above, with P144A, F145M, D148V counted along it
Sequence of PUM1 PUF domain R8-MWR (Q14671 828-1176 N1122M/Y1123W/Q1126R): as the sequence (Q14671 828-1176 N971P/H972F/Q975D) above, with P144N, F145H, D148Q, N295M, Y296W, Q299R counted along it
Sequence of PUM1 PUF domain R5-RFG (Q14671 828-1176 C1007R/R1008F/Q1011G): as the sequence (Q14671 828-1176 N971P/H972F/Q975D) above, with P144N, F145H, D148Q, C180R, R181F, Q184G counted along it
Sequence of PUM1 PUF domain R4-DYV (Q14671 828-1176 N971D/H972Y/Q975V): as the sequence (Q14671 828-1176 N971P/H972F/Q975D) above, with P144D, F145Y, D148V counted along it
Sequence of PUM1 PUF domain R5-HRM (Q14671 828-1176 C1007H/Q1011M): as the sequence (Q14671 828-1176 N971P/H972F/Q975D) above, with P144N, F145H, D148Q, C180H, Q184M counted along it

One assay has as its target PUM1 PUF domain R4-DYV (Homo sapiens, UniProt Q14671 828-1176, N971D;H972Y;Q975V). Put plainly: yeast three-hybrid, YBZ-1, SC-Leu-His + 0.5 mM 3-AT, 4 days. The conditions noted are these: tags: N-Gal4 AD-HA kept; label: inside an RPR1-promoter hybrid RNA with tandem MS2 sites; ssRNA. The gist of the method: (§1)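 Sequencing with Illumina followed PCR amplification of the repeat regions from transformants grown four days on SC-Leu (input) or SC-Leu-His + 0.5 mM 3-AT (selection). The transformants were strain YBZ-1 with a LexA–MS2 coat fusion and a HIS3 reporter, carrying Pumilio-1 PUF domain libraries and matching RNA elements. The interaction score is the log change in variant frequency from input to selection, computed in log2 with a pseudocount of 1 for absent variants.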
Take “GGCUAGAACUAGUGGAUCCCCCGGCGCCCGGCGGCUCGAGCCCGGGUAAGUGUAUAUAGUCUGCAUGCCGCCGGGCGCCAUGCCUGCAGGUCGACUCUAGAAAACAUG”: the binding signal is 6.86 log2 enrichment (interaction score).

On to “GGCUAGAACUAGUGGAUCCCCCGGCGCCCGGCGGCUCGAGCCCGGGUAAGUGUAAAUAGUCUGCAUGCCGCCGGGCGCCAUGCCUGCAGGUCGACUCUAGAAAACAUG”, for which the binding signal was 5.94 log2 enrichment (interaction score).

Consider “GGCUAGAACUAGUGGAUCCCCCGGCGCCCGGCGGCUCGAGCCCGGGUAAGUGUACAUAGUCUGCAUGCCGCCGGGCGCCAUGCCUGCAGGUCGACUCUAGAAAACAUG”, for which the binding signal was 6.74 log2 enrichment (interaction score).

The target in another assay is PUM1 PUF domain R5-RFA (Homo sapiens, UniProt Q14671 828-1176, C1007R;R1008F;Q1011A). Described as above. The conditions noted are these: tags: N-Gal4 AD-HA kept; label: inside an RPR1-promoter hybrid RNA with tandem MS2 sites; ssRNA. In outline: as §1
Sequence of PUM1 PUF domain R5-RFA (Q14671 828-1176 C1007R/R1008F/Q1011A): as the sequence (Q14671 828-1176 N971P/H972F/Q975D) above, with P144N, F145H, D148Q, C180R, R181F, Q184A counted along it
For the sequence “GGCUAGAACUAGUGGAUCCCCCGGCGCCCGGCGGCUCGAGCCCGGGUAAGUGUAAAUAGUCUGCAUGCCGCCGGGCGCCAUGCCUGCAGGUCGACUCUAGAAAACAUG”, the binding signal was 2.39 log2 enrichment (interaction score).

Consider “GGCUAGAACUAGUGGAUCCCCCGGCGCCCGGCGGCUCGAGCCCGGGUAAGUGUUAAUAGUCUGCAUGCCGCCGGGCGCCAUGCCUGCAGGUCGACUCUAGAAAACAUG”, for which the binding signal was 4.55 log2 enrichment (interaction score).

As for “GGCUAGAACUAGUGGAUCCCCCGGCGCCCGGCGGCUCGAGCCCGGGUAAGUGUCAAUAGUCUGCAUGCCGCCGGGCGCCAUGCCUGCAGGUCGACUCUAGAAAACAUG”, the binding signal was 5.36 log2 enrichment (interaction score).

The target of the next assay is PUM1 PUF domain R4-PFD (Homo sapiens, UniProt Q14671 828-1176, N971P;H972F;Q975D). The description is as above. The conditions noted are these: tags: N-Gal4 AD-HA kept; label: inside an RPR1-promoter hybrid RNA with tandem MS2 sites; ssRNA. In outline:
as §1
With “GGCUAGAACUAGUGGAUCCCCCGGCGCCCGGCGGCUCGAGCCCGGGUAAGUGUAUAUAGUCUGCAUGCCGCCGGGCGCCAUGCCUGCAGGUCGACUCUAGAAAACAUG”, the binding signal was 5.34 log2 enrichment (interaction score).

Take “GGCUAGAACUAGUGGAUCCCCCGGCGCCCGGCGGCUCGAGCCCGGGUAAGUGUAAAUAGUCUGCAUGCCGCCGGGCGCCAUGCCUGCAGGUCGACUCUAGAAAACAUG”: the binding signal was 3.55 log2 enrichment (interaction score).

Regarding “GGCUAGAACUAGUGGAUCCCCCGGCGCCCGGCGGCUCGAGCCCGGGUAAGUGUACAUAGUCUGCAUGCCGCCGGGCGCCAUGCCUGCAGGUCGACUCUAGAAAACAUG”, the binding signal was 1.86 log2 enrichment (interaction score).

A further assay deals with PUM1 PUF domain R5-RFG (Homo sapiens, UniProt Q14671 828-1176, C1007R;R1008F;Q1011G). Described as above. The conditions noted are these: tags: N-Gal4 AD-HA kept; label: inside an RPR1-promoter hybrid RNA with tandem MS2 sites; ssRNA. The gist of the method:
as §1
For “GGCUAGAACUAGUGGAUCCCCCGGCGCCCGGCGGCUCGAGCCCGGGUAAGUGUAAAUAGUCUGCAUGCCGCCGGGCGCCAUGCCUGCAGGUCGACUCUAGAAAACAUG”, the binding signal is 3.09 log2 enrichment (interaction score).

Regarding “GGCUAGAACUAGUGGAUCCCCCGGCGCCCGGCGGCUCGAGCCCGGGUAAGUGUGAAUAGUCUGCAUGCCGCCGGGCGCCAUGCCUGCAGGUCGACUCUAGAAAACAUG”, the binding signal was 2.66 log2 enrichment (interaction score).

Take “GGCUAGAACUAGUGGAUCCCCCGGCGCCCGGCGGCUCGAGCCCGGGUAAGUGUUAAUAGUCUGCAUGCCGCCGGGCGCCAUGCCUGCAGGUCGACUCUAGAAAACAUG”: the binding signal was 5.49 log2 enrichment (interaction score).

Consider “GGCUAGAACUAGUGGAUCCCCCGGCGCCCGGCGGCUCGAGCCCGGGUAAGUGUCAAUAGUCUGCAUGCCGCCGGGCGCCAUGCCUGCAGGUCGACUCUAGAAAACAUG”, for which the binding signal is 5.07 log2 enrichment (interaction score).

The target of the next assay is PUM1 PUF domain R5-HRM (Homo sapiens, UniProt Q14671 828-1176, C1007H;Q1011M). The description is as above. The conditions noted are these: tags: N-Gal4 AD-HA kept; label: inside an RPR1-promoter hybrid RNA with tandem MS2 sites; ssRNA. The gist of the method:
as §1
For “GGCUAGAACUAGUGGAUCCCCCGGCGCCCGGCGGCUCGAGCCCGGGUAAGUGUAAAUAGUCUGCAUGCCGCCGGGCGCCAUGCCUGCAGGUCGACUCUAGAAAACAUG”, the binding signal is 1.49 log2 enrichment (interaction score).

On to “GGCUAGAACUAGUGGAUCCCCCGGCGCCCGGCGGCUCGAGCCCGGGUAAGUGUUAAUAGUCUGCAUGCCGCCGGGCGCCAUGCCUGCAGGUCGACUCUAGAAAACAUG”, for which the binding signal was 4.33 log2 enrichment (interaction score).

On to “GGCUAGAACUAGUGGAUCCCCCGGCGCCCGGCGGCUCGAGCCCGGGUAAGUGUCAAUAGUCUGCAUGCCGCCGGGCGCCAUGCCUGCAGGUCGACUCUAGAAAACAUG”, for which the binding signal is 1.79 log2 enrichment (interaction score).

Another assay concerns the target PUM1 PUF domain R8-MWR (Homo sapiens, UniProt Q14671 828-1176, N1122M;Y1123W;Q1126R). Described as above. The conditions noted are these: tags: N-Gal4 AD-HA kept; label: inside an RPR1-promoter hybrid RNA with tandem MS2 sites; ssRNA. The gist of the method: as §1
In the case of “GGCUAGAACUAGUGGAUCCCCCGGCGCCCGGCGGCUCGAGCCCGGGUAAGUGUAAAUAGUCUGCAUGCCGCCGGGCGCCAUGCCUGCAGGUCGACUCUAGAAAACAUG”, the binding signal was 4.37 log2 enrichment (interaction score).

For the sequence “GGCUAGAACUAGUGGAUCCCCCGGCGCCCGGCGGCUCGAGCCCGGGUAAGGGUAAAUAGUCUGCAUGCCGCCGGGCGCCAUGCCUGCAGGUCGACUCUAGAAAACAUG”, the binding signal was 2.37 log2 enrichment (interaction score).

Consider “GGCUAGAACUAGUGGAUCCCCCGGCGCCCGGCGGCUCGAGCCCGGGUAAGCGUAAAUAGUCUGCAUGCCGCCGGGCGCCAUGCCUGCAGGUCGACUCUAGAAAACAUG”, for which the binding signal is 4.99 log2 enrichment (interaction score).

For a further assay, the target named is PUM1 PUF domain R3-RTR (Homo sapiens, UniProt Q14671 828-1176, C935R;R936T;Q939R). The description is as above. The conditions noted are these: tags: N-Gal4 AD-HA kept; label: inside an RPR1-promoter hybrid RNA with tandem MS2 sites; ssRNA. In outline: as §1
Sequence of PUM1 PUF domain R3-RTR (Q14671 828-1176 C935R/R936T/Q939R): as the sequence (Q14671 828-1176 N971P/H972F/Q975D) above, with C108R, R109T, Q112R, P144N, F145H, D148Q counted along it
Consider “GGCUAGAACUAGUGGAUCCCCCGGCGCCCGGCGGCUCGAGCCCGGGUAAGUGUAAUUAGUCUGCAUGCCGCCGGGCGCCAUGCCUGCAGGUCGACUCUAGAAAACAUG”, for which the binding signal is 4.46 log2 enrichment (interaction score).

With “GGCUAGAACUAGUGGAUCCCCCGGCGCCCGGCGGCUCGAGCCCGGGUAAGUGUAAAUAGUCUGCAUGCCGCCGGGCGCCAUGCCUGCAGGUCGACUCUAGAAAACAUG”, the binding signal was 0.19 log2 enrichment (interaction score).

In the case of “GGCUAGAACUAGUGGAUCCCCCGGCGCCCGGCGGCUCGAGCCCGGGUAAGUGUAAGUAGUCUGCAUGCCGCCGGGCGCCAUGCCUGCAGGUCGACUCUAGAAAACAUG”, the binding signal is 1.03 log2 enrichment (interaction score).

Another assay addresses PUM1 PUF domain R4-AMV (Homo sapiens, UniProt Q14671 828-1176, N971A;H972M;Q975V). The assay is described as above. The conditions noted are these: tags: N-Gal4 AD-HA kept; label: inside an RPR1-promoter hybrid RNA with tandem MS2 sites; ssRNA. In outline:
as §1
As to “GGCUAGAACUAGUGGAUCCCCCGGCGCCCGGCGGCUCGAGCCCGGGUAAGUGUAUAUAGUCUGCAUGCCGCCGGGCGCCAUGCCUGCAGGUCGACUCUAGAAAACAUG”, the binding signal was 1.51 log2 enrichment (interaction score).

“GGCUAGAACUAGUGGAUCCCCCGGCGCCCGGCGGCUCGAGCCCGGGUAAGUGUAAAUAGUCUGCAUGCCGCCGGGCGCCAUGCCUGCAGGUCGACUCUAGAAAACAUG”: the binding signal is 3.03 log2 enrichment (interaction score).

For the sequence “GGCUAGAACUAGUGGAUCCCCCGGCGCCCGGCGGCUCGAGCCCGGGUAAGUGUACAUAGUCUGCAUGCCGCCGGGCGCCAUGCCUGCAGGUCGACUCUAGAAAACAUG”, the binding signal was 1.83 log2 enrichment (interaction score).
